The list is not random: actives were taken first. Their share in the collection is about 27%.
CYP2C9 activ: increases human cytochrome P450 2C9 activity | P11712 | recombinant CYP2C9, luciferin-H conversion, luminescence; stronger effect = higher value; factor 1 = untreated enzyme, 0 = blocked | activation factor at 5 µM | 1.4% of 96,000 active;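 active = activation factor of 2 or more for CYP2C9 at a 5 µM dose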
Cav3 T inh: human Cav3.2 channel inhibition, primary screen; O95180; AID 449739; 4% of 100,000 active; Cav3.2-expressing cells, Fluo-4 calcium fluorescence FDSS; stronger effect = lower value; B-score at 10 µM;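 active = single-dose well whose peak fluorescence ratio is a statistical outlier from its plate by either plate-standardised score or position-corrected B-score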
CYP2C19 activ: increases human CYP2C19 enzyme activity; P33261; recombinant CYP2C19, luciferin-H EGE luminescence; stronger effect = higher value; 0 = fully inhibited enzyme, 1 = untreated enzyme; activation factor at 5 µM; 96,000 tested, under 10 active; AID 1025;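 active = activation factor of at least 2 at 5 µM in the primary screen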
Target sequence (P33261 whole entry, looked up): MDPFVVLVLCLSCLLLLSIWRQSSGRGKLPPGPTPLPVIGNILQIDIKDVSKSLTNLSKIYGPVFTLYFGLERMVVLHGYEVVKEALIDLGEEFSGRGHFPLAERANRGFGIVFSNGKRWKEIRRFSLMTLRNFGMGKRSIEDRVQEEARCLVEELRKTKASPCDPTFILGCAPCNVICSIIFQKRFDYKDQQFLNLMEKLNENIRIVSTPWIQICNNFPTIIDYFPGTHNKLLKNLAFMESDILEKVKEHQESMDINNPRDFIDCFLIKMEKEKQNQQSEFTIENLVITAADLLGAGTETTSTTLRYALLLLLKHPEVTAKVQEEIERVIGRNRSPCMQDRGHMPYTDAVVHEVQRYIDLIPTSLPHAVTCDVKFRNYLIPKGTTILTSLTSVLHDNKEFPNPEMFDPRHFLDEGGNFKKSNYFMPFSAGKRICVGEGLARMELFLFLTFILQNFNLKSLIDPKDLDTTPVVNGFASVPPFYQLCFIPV
CYP2C19 inh: human CYP2C19 inhibition; P33261; CYP2C19 Supersomes, luciferin-H EGE luminescence, 30 min; inhibition, % at 5 µM; 21% of 96,000 active;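 active = CYP2C19 inhibition above a set limit at 5 µM in the primary screen, cut at about 50% in these data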
CYP2C9 inhib: blocks human cytochrome P450 2C9. CYP2C9 Supersomes, luciferin-H conversion, luminescence. inhibition, % at 5 µM. 20% of 96,000 active;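 active = blocking of liver enzyme CYP2C9 beyond about 50% at 5 µM, limit read from the data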
Numbers stand for hits; 0 = inactive; - = no result given.

SMILES	CYP2C9 activ	Cav3 T inh	CYP2C19 activ	CYP2C19 inh	CYP2C9 inhib
Cc1cc(=O)n2[nH]c(-c3ccc(C(C)(C)C)cc3)cc2n1	0	0	0	0	0
CCCOc1nc2c(c(=O)n(C)c(=O)n2C)n1Cc1cccc2ccccc12	0	0	0	0	0
O=C(CNS(=O)(=O)c1ccc(F)cc1)N1CCN(c2ccccc2)CC1	0	0	0	0	0
COc1cccc(OC)c1C(=O)N1CCN=C1SCc1cccnc1	0	0	0	0	0
O=C(NC1(C(F)(F)F)C(=O)Nc2c1c(=O)[nH]c(=O)n2Cc1ccco1)C1CC1 (stereo unspecified)	-	0	-	-	-
COc1cc(NC(=O)COC(=O)c2nc3nc(C)cc(C)n3n2)cc(OC)c1	0	0	0	0	0
COc1ccc(Br)cc1S(=O)(=O)N(CC(=O)N1CCOCC1)c1ccccc1	0	0	0	56	68
COC(=O)CSc1snnc1-c1ccc(Cl)cc1Cl	0	0	0	77	0
O=C(NC1CCCCC1)c1ccccc1NC(=O)C1CC(=O)N(c2ccccc2)C1 (stereo unspecified)	-	0	-	-	-
CC(/C=N/n1cnnc1)=C\c1ccccc1	0	0	0	94	0
O=C(CCn1cccc1)Nc1cccc(F)c1	0	0	0	50.0	0
Cn1c(Oc2ccccc2NCc2cc(Br)ccc2O)cc(=O)n(C)c1=O	0	-	0	76.3	94.8
O=C(CN(Cc1ccccc1)S(=O)(=O)c1ccc(F)cc1)NCCC1=CCCCC1	0	0	0	0	0
COc1cc2ccccc2cc1C(=O)Nc1ccccc1N1CCN(S(C)(=O)=O)CC1	0	-	0	50	0
O=C1c2cccc3cccc(c23)C(=O)N1c1ccc2ncccc2c1	-	0	-	-	-
O=S(=O)(C=C(c1ccccc1)c1ccccc1)c1ccccc1	0	0	0	65.9	0
CCOC(=O)CSc1nc(C)c2ccc(C)cc2n1	-	0	-	-	-
Oc1ccccc1-c1cc(-c2ccc3c(c2)OCCO3)n[nH]1	0	-	0	0	0
c1ccc(OCCCc2nc(-c3ccccn3)no2)cc1	0	0	0	80	0
O=C(NC1CCCCC1)NC1(C(=O)NCCCN2CCOCC2)CCCCC1	0	0	0	0	0
CN(CCCNC(=O)C1CCN(S(=O)(=O)N2CCC3(CC2)OCCO3)CC1)Cc1ccccc1	0	0	0	0	0
CCOC(=O)C1=C(CSc2nccn2C)NC(=O)NC1c1ccc2c(c1)OCO2 (stereo unspecified)	0	0	0	88	0
COC(=O)c1ccccc1NC(=O)/C=C/c1cc(OC)c(OC)c(OC)c1	0	0	0	0	0
CC(=C/c1ccccc1)/C=N/n1c(-c2ccco2)n[nH]c1=S	0	0	0	0	0
Cc1ccc(NC(=O)CCc2ccc(S(=O)(=O)NC3CCCCC3)cc2)cc1	0	0	0	0	0
SMILES	CYP2C9 activ	Cav3 T inh	CYP2C19 activ	CYP2C19 inh	CYP2C9 inhib
COc1ccc(N(CC(=O)Nc2cccc(SC)c2)S(C)(=O)=O)cc1Cl	0	-5.91	0	59.0	0
CCOC(=O)c1ccc(NC(=S)NCCc2ccccc2)cc1	0	0	0	0	66
CCC(=O)N1CCc2cc(S(=O)(=O)NC(C(=O)NCc3ccc(C)cc3)C(C)C)ccc21 (stereo unspecified)	0	0	0	0	0
O=C(CN1CCN(c2ncccn2)CC1)NCCC1=CCCCC1	0	0	0	54	94
COc1ccc(-c2nnc(SCC(=O)NC(=O)NCc3ccco3)o2)cc1	0	0	0	52	0
COc1ccc2c(c1)c(=O)cc(-c1ccccc1)n2C	-	0	-	-	-
Cc1ccc(C2Nc3ccc4ccccc4c3C3=C2C(=O)CC(C)(C)C3)o1 (stereo unspecified)	-	0	-	-	-
COc1cc(CNC2CCCC2)cc(OC)c1	0	0	0	71	0
CC(=O)c1c(C(C)=O)c(C)n(NC(=O)c2cccnc2)c1C	0	0	0	0	0
COc1ccc(-c2[nH]c(-c3cccc(OC)c3)nc2SCC(=O)NCc2ccco2)cc1	0	0	0	94	84
Cc1ccc(CCNC(=O)C2CC(c3ccc(C(F)(F)F)cc3)=NO2)cc1 (stereo unspecified)	-	0	-	-	-
CCN(CC)CCn1c(O)c(N=O)c2ccccc21	0	0	0	0	0
COc1ccc(CNC(=S)N/N=C/c2ccc(OC)c(OC)c2)cc1	0	-	0	0	62.8
CCC(=O)c1cn(CC(=O)NCc2cccnc2)c2ccccc12	0	0	0	85.8	91.4
O=C(c1cccs1)N1CCN(Cc2cccnc2)CC1	0	0	0	82.9	0
CC1(c2ccco2)NC(=O)NC1=O (stereo unspecified)	-	0	-	-	-
O=C(NCCCc1ccccc1)c1ccncc1	0	0	0	98	93
COC(=O)Cn1ncc2c3ccccc3n(C)c2c1=O	0	0	0	0	0
Cc1ccc(-n2c(Cc3cccn3C)nnc2SCC(=O)Nc2ccc3c(c2)OCO3)cc1	0	-3.9	0	0	56
CSc1nc2nccc(-c3ccc(-c4ccccc4)cc3)n2n1	0	0	0	0	0
C=CCN1C(=O)CSC1=Nc1cccc(O)c1	0	0	0	0	0
CCOC(=O)N1CCN(c2nc3c(c(=O)[nH]c(=O)n3C)n2Cc2ccccc2Cl)CC1	0	0	0	0	0
CSCCC(/C(O)=C(\C#N)c1nc2ccccc2[nH]1)N1C(=O)c2ccccc2C1=O (stereo unspecified)	0	-	0	98.6	95.3
CCCc1ccc(OCC(=O)O)cc1	0	0	0	0	0
CCOc1ccc2nc(SCC#N)c(C#N)cc2c1	0	0	0	0	67
SMILES	CYP2C9 activ	Cav3 T inh	CYP2C19 activ	CYP2C19 inh	CYP2C9 inhib
COC(=O)c1sccc1NC(=O)CN(C)NS(=O)(=O)c1ccc(F)cc1	0	0	0	0	91.3
O=C(CSc1nnc(-c2ccc(S(=O)(=O)N3CCCC3)cc2)o1)NCc1ccco1	0	0	0	63	77
O=C(NCc1ccco1)c1cc2nc(-c3cccs3)cc(C(F)(F)F)n2n1	0	0	0	0	56.5
Nc1cc(OC(=O)c2cccs2)nn1S(=O)(=O)c1ccccc1	0	0	0	0	0
CC(C)CCNC(=O)Cn1c2c(c(-c3ccccc3Cl)cc1=O)CCC2	0	0	0	0	61.6
NC1(N)OC(CN2C(=O)c3ccccc3C2=O)CS1 (stereo unspecified)	0	0	0	52.1	0
O=c1oc2c(CN3CCOCC3)c(O)ccc2c2c1CCC2	0	0	0	0	0
CN(C)/C=C(\C=N\OCc1ccc(Cl)cc1Cl)C(=O)Nc1ccc(Cl)c(Cl)c1	0	0	0	0	0
Cc1ccc(S(=O)(=O)N/N=C/c2cccn2-c2ccc(Cl)cc2)cc1	-	-4.3	-	-	-
COc1cc(COCC(O)CN2CCOCC2)cc(OC)c1OC (stereo unspecified)	0	-	0	0	0

High-throughput results: PubChem, several laboratories
